# Measurements reported in PubChem BioAssay AID488907 (Broad Institute, 2010).
# Entries with a potency or affinity are not part of this list. Results filed as inconclusive are left out. Calls of active or inactive are those of the source.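 Rule for the calls: active = fluorescence drops from fewer live microbes, with half-maximal dose at most ten times the top valid tested dose; inconclusive = flat curve with 30 to 70% inhibition, or poor fit; inactive = the rest, including signal rises.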
# Experiment: Candida growth inhibition combined with fluconazole – CaCi-2 strain, Alamar Blue, dry powder, set 3, dose response (AID 488907)
# Conditions: C. albicans CaCi-2 (fluconazole-resistant clinical isolate) + fluconazole, 48 h; series mostly up to 6 µM
row,Structure (SMILES),outcome
1,O=C(c1ccc(Cl)cc1)N1CCN(c2cccc(C(F)(F)F)n2)CC1,inactive
2,Cc1cccc(N2CCN(C(=O)c3ccc(Cl)cc3)CC2)n1,inactive
3,O=C(c1ccc(Cl)cc1)N1CCN(c2cnccn2)CC1,inactive
